From the supplement of paper PMC7411054
Counter-ions that a name gives are not always drawn.

What was measured:
Conditions in all cases: treatment time: 24 h
[1] = test system: A549-ACTB-RAB5A; assay: lowest phenotypically active concentration; higher = less potent
Outline: (§1)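 After 24 h at 0.3, 1, 3 or 9 µM, with four wells per treatment, fifteen gene-edited A549, HepG2 and WPMY1 reporter lines carrying BFP, GFP and RFP/FusionRed were imaged live. Each well's live-cell features were expressed relative to solvent control wells. Deviation required ≥3 of 4 wells past the 95th percentile of control Euclidean distances, and reproducibility a median replicate Pearson correlation over the 95th percentile of non-replicates. Phenotypic activity rested on both.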

[2] = test system: A549-CANX-COX4; assay: as above
Outline: as §1

[3] = test system: A549-GM130-SQSTM1; assay: as above
Outline: as §1

[4] = test system: A549-TP53BP1-CLTA; assay: as above
Outline: as §1

[5] = test system: A549-TUBA1B-RELA; assay: as above
Outline: as §1

[6] = test system: HepG2-GM130-SQSTM1; assay: as above
Outline: as §1

[7] = test system: A549-ACTB-RAB5A; assay: phenotypically active (imaging signature differs from DMSO and reproducible) at any of 0.3-9 uM (binary (1 = active, 0 = inactive)); higher = active
Outline: as §1

[8] = test system: A549-CANX-COX4; assay: as above
Outline: as §1

[9] = test system: A549-GM130-SQSTM1; assay: as above
Outline: as §1

[10] = test system: A549-TP53BP1-CLTA; assay: as above
Outline: as §1

[11] = test system: A549-TUBA1B-RELA; assay: as above
Outline: as §1

[12] = test system: HepG2-ACTB-RAB5A; assay: as above
Outline: as §1

[13] = test system: HepG2-CANX-COX4; assay: as above
Outline: as §1

[14] = test system: HepG2-GM130-SQSTM1; assay: as above
Outline: as §1

[15] = test system: HepG2-TP53BP1-CLTA; assay: as above
Outline: as §1

[16] = test system: HepG2-TUBA1B-RELA; assay: as above
Outline: as §1

[17] = test system: WPMY1-CANX-COX4; assay: as above
Outline: as §1

[18] = test system: WPMY1-GM130-SQSTM1; assay: as above
Outline: as §1

[19] = test system: WPMY1-TP53BP1-CLTA; assay: as above
Outline: as §1

[20] = test system: WPMY1-TUBA1B-RELA; assay: as above
Outline: as §1

CN(C)C1CCN(C(=O)c2ccc(NC(=O)Nc3ccc(-c4nc(N5CCOCC5)nc(N5CCOCC5)n4)cc3)cc2)CC1
lowest phenotypically active concentration [1]: ≤ 0.3 µM | lowest phenotypically active concentration [2]: ≤ 0.3 µM | lowest phenotypically active concentration [3]: ≤ 0.3 µM | lowest phenotypically active concentration [4]: ≤ 0.3 µM | lowest phenotypically active concentration [5]: ≤ 0.3 µM | lowest phenotypically active concentration [6]: ≤ 0.3 µM | phenotypically active [7]: 1 (active) | phenotypically active [8]: 1 (active) | phenotypically active [9]: 1 (active) | phenotypically active [10]: 1 (active) | phenotypically active [11]: 1 (active) | phenotypically active [12]: 1 (active) | phenotypically active [13]: 1 (active) | phenotypically active [14]: 1 (active) | phenotypically active [15]: 1 (active) | phenotypically active [16]: 1 (active) | phenotypically active [17]: 1 (active) | phenotypically active [18]: 1 (active) | phenotypically active [19]: 1 (active) | phenotypically active [20]: 1 (active)

Oc1cccc(-c2nc(N3CCOCC3)c3oc4ncccc4c3n2)c1 [PI 103 hydrochloride]
lowest phenotypically active concentration [1]: ≤ 0.3 µM | lowest phenotypically active concentration [2]: ≤ 0.3 µM | lowest phenotypically active concentration [3]: ≤ 0.3 µM | lowest phenotypically active concentration [4]: ≤ 0.3 µM | lowest phenotypically active concentration [5]: ≤ 0.3 µM | lowest phenotypically active concentration [6]: ≤ 0.3 µM | phenotypically active [7]: 1 (active) | phenotypically active [8]: 1 (active) | phenotypically active [9]: 1 (active) | phenotypically active [10]: 1 (active) | phenotypically active [11]: 1 (active) | phenotypically active [12]: 1 (active) | phenotypically active [13]: 1 (active) | phenotypically active [14]: 1 (active) | phenotypically active [15]: 1 (active) | phenotypically active [16]: 1 (active) | phenotypically active [17]: 1 (active) | phenotypically active [18]: 1 (active) | phenotypically active [19]: 1 (active) | phenotypically active [20]: 1 (active)

CO[C@@H]1[C@H](N(C)C(=O)c2ccccc2)C[C@H]2O[C@]1(C)n1c3ccccc3c3c4c(c5c6ccccc6n2c5c31)C(=O)NC4
lowest phenotypically active concentration [1]: ≤ 0.3 µM | lowest phenotypically active concentration [2]: ≤ 0.3 µM | lowest phenotypically active concentration [3]: ≤ 0.3 µM | lowest phenotypically active concentration [4]: ≤ 0.3 µM | lowest phenotypically active concentration [5]: ≤ 0.3 µM | lowest phenotypically active concentration [6]: ≤ 0.3 µM | phenotypically active [7]: 1 (active) | phenotypically active [8]: 1 (active) | phenotypically active [9]: 1 (active) | phenotypically active [10]: 1 (active) | phenotypically active [11]: 1 (active) | phenotypically active [12]: 1 (active) | phenotypically active [13]: 1 (active) | phenotypically active [14]: 1 (active) | phenotypically active [15]: 1 (active) | phenotypically active [16]: 1 (active) | phenotypically active [17]: 1 (active) | phenotypically active [18]: 1 (active) | phenotypically active [19]: 1 (active) | phenotypically active [20]: 1 (active)

CN(C)CCCNc1c2c(=O)n(C)c(=O)nc-2n(C)c2ccccc12
lowest phenotypically active concentration [1]: 9 µM | lowest phenotypically active concentration [2]: 9 µM | lowest phenotypically active concentration [3]: 9 µM | lowest phenotypically active concentration [4]: 9 µM | lowest phenotypically active concentration [5]: 9 µM | lowest phenotypically active concentration [6]: 9 µM | phenotypically active [7]: 1 (active) | phenotypically active [8]: 1 (active) | phenotypically active [9]: 1 (active) | phenotypically active [10]: 1 (active) | phenotypically active [11]: 1 (active) | phenotypically active [12]: 1 (active) | phenotypically active [13]: 1 (active) | phenotypically active [14]: 1 (active) | phenotypically active [15]: 1 (active) | phenotypically active [16]: 1 (active) | phenotypically active [17]: 1 (active) | phenotypically active [18]: 1 (active) | phenotypically active [19]: 1 (active) | phenotypically active [20]: 1 (active)

Nc1cccc(-c2cc3c(Oc4cccc(O)c4)ncnc3[nH]2)c1
lowest phenotypically active concentration [1]: 1 µM | lowest phenotypically active concentration [2]: 1 µM | lowest phenotypically active concentration [3]: 9 µM | lowest phenotypically active concentration [4]: 1 µM | lowest phenotypically active concentration [5]: 1 µM | lowest phenotypically active concentration [6]: 3 µM | phenotypically active [7]: 1 (active) | phenotypically active [8]: 1 (active) | phenotypically active [9]: 1 (active) | phenotypically active [10]: 1 (active) | phenotypically active [11]: 1 (active) | phenotypically active [12]: 1 (active) | phenotypically active [13]: 1 (active) | phenotypically active [14]: 1 (active) | phenotypically active [15]: 1 (active) | phenotypically active [16]: 1 (active) | phenotypically active [17]: 1 (active) | phenotypically active [18]: 1 (active) | phenotypically active [19]: 1 (active) | phenotypically active [20]: 1 (active)
